Rows were chosen to be rich in hits. Some 21% of all compounds tested hit in one or more screens of this group.
NS1 function inh: qHTS Assay for Inhibitors of Influenza NS1 Protein Function; Potency, µM (series often up to 46.1 µM); 270,000 tested, 0.4% active; AID 2326, 2010; calls by dose curve; note: actives are rising curves; nearly all actives have a fitted effect of over 50% in size
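Compounds were scored for reversing the slow growth caused by influenza A NS1 in S. cerevisiae, measured by optical density at 600 nm. Assay medium contained 2% galactose at pH 6.0; NS1-free yeast of the same strain were the positive control.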
Pf growth 96h: Primary qHTS for delayed death inhibitors of the malarial parasite plastid, 96 hour incubation. P. falciparum luciferase reporter growth, 96 h. Potency, µM (doses to about 28.7 µM), hits mostly inhibitors. 320,000 tested, 6.9% active
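P. falciparum expressing integrated firefly luciferase, in erythrocytes at 2% hematocrit, 0.05% parasitemia, incubated with compounds 96 h at 37 C, 5% CO2. Growth inhibition read as loss of luminescence; two-generation exposure targets delayed-death apicoplast inhibitors.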
Giardia FBPA inh: qHTS Assay for Inhibitors of Fructose-1,6-bisphosphate Aldolase from Giardia Lamblia; Potency, µM (highest dose often 59.6 µM), usual class: inhibitors; A8B2U2; purified Giardia FBPA; 290,000 tested, 0.71% active; note: nearly all actives have a fitted effect of over 55% in size
Target sequence (A8B2U2 whole entry, looked up): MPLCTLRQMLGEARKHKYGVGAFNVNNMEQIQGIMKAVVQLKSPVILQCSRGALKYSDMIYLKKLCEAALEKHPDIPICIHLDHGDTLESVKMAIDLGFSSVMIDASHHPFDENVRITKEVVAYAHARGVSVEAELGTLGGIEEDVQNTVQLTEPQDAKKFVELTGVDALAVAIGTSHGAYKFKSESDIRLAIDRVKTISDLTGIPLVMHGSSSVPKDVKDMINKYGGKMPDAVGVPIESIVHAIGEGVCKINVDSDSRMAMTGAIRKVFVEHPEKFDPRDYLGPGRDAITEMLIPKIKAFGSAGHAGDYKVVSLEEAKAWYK
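Giardia FBPA (40 nM reagent) was preincubated 10 min at RT with compound (up to 57.5 uM final), then substrate plus GAPDH/TPI/NAD/arsenate coupling system with diaphorase/resazurin was added; resorufin fluorescence (525/598 nm) was read after 20 min.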
Pf growth 48h: Primary qHTS for delayed death inhibitors of the malarial parasite plastid, 48 hour incubation; Potency, µM (doses to about 28.7 µM), actives largely listed as inhibitors; 310,000 tested, 5.9% active; AID 504832, 2011; P. falciparum luciferase growth in erythrocytes, 48 h
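First compound was added to culture medium, then infected red cells at 0.1% parasitemia and 2% hematocrit (final). After incubation at 37 C under 5% CO2, luciferase detection reagent was dispensed and light output recorded.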
Shiga inhibitor: A qHTS for Small Molecule Inhibitors of Shiga Toxin; Vero cells, Shiga toxin protein synthesis inhibition reporter; 290,000 tested, 9.2% active; inhibition, % at 38.7 µM; AID 2315, 2010; in the data active = inhibition mostly above about 28%, no sharp cut-off; inactive = mostly below about 43%
CHX counter: Cycloheximide Counterscreen for Small Molecule Inhibitors of Shiga Toxin | cell reporter, cycloheximide protein synthesis inhibition counterscreen | max response, % | 300,000 tested, 12% active; in the data active = max response mostly above about 13%, no sharp cut-off; inactive = mostly below about 14%; note: read at 38.3 µM for the half of the compounds with a filed dose
NS1 inh valid: Assay for Inhibitors of Influenza NS1 Protein Function: Hit Validation | shares compounds with NS1 function inh | influenza NS1 function cell assay, 15-point titration | activity change, negative = inhibition, % at 32.9 µM | 1,400 tested, under 10 active | AID 492980, 2010; calls by dose curve
Of the large screens only hits and unclear results are named; the others gave an inactive call (follow-up assays come after a bar, where shown). Unless noted, calls come from the whole dose curve; as a rule, active = well fitted curve in the direction sought with a large enough effect; inconclusive = small, poorly fitted or top-dose-only effect, or another doubt; inactive = no such curve, though single readings can be large; an effect the other way counts as inactive or inconclusive.

Nc1nonc1-n1nnc(C(=O)N/N=C/c2ccco2)c1CSc1ccccc1	NS1 function inh inconclusive | NS1 inh valid inactive
O=C1c2cccc3c(N4CCOCC4)c([N+](=O)[O-])cc(c23)C(=O)N1c1cccc2ccccc12	NS1 function inh inconclusive, Pf growth 96h 10µM, Pf growth 48h inconclusive | NS1 inh valid inactive
COc1cc(/C=C2/C(=O)N(c3ccc(Br)cc3)N=C2C)cc(OC)c1OC	NS1 function inh 11.2µM | NS1 inh valid inactive
COc1ccc(-c2ccc(-c3nc4c(c(=O)[nH]c(=O)n4Cc4ccccc4)n3C)o2)c([N+](=O)[O-])c1	NS1 function inh 3.5µM, Pf growth 96h inconclusive, Giardia FBPA inh inconclusive, Pf growth 48h inconclusive | NS1 inh valid inactive
CCCN(CCC)Cc1c(C(=O)N/N=C/c2ccc(C)o2)nnn1-c1nonc1N	Pf growth 96h inconclusive
O=C(N/N=C/C=C\c1cccc([N+](=O)[O-])c1)c1cccnc1	none
CCN1CCN(Cc2ccc(OC)c(OCc3ccccc3)c2)CC1	none
O=C(NC12CC3CC(CC(C3)C1)C2)N1CCN(c2ccccc2)CC1	Pf growth 48h inconclusive
C/C=C(/C)C(=O)O[C@H]1C(C)=C2C([C@@H]1OC(=O)CCCCCCC)[C@@](C)(OC(C)=O)C[C@@H](OC(=O)CCC)[C@@]1(O)[C@H]2OC(=O)[C@@]1(C)O (stereo partly specified)	NS1 function inh 8.9µM (no result: Pf growth 96h, Pf growth 48h, Shiga inhibitor, CHX counter) | NS1 inh valid inactive
COc1ccc(/C=C\C(=O)Nc2ccccc2C(=O)O)cc1OC	none (no result: NS1 function inh, Pf growth 96h, Pf growth 48h, Shiga inhibitor, CHX counter)
Cc1cc(N2CCCC2)nc(-c2ccccc2O)n1	NS1 function inh 0.71µM | NS1 inh valid inactive
CN(C)S(=O)(=O)c1ccc(NC(=O)CSc2nc3ccccc3n2-c2ccccc2)cc1	NS1 function inh 10µM, Pf growth 96h 2.33µM, Pf growth 48h 5.86µM | NS1 inh valid inactive
Cc1cccc(NC(=S)N=Nc2c(O)n(C)c3ccc(S(=O)(=O)N4CCOCC4)cc23)c1	NS1 function inh inconclusive, Pf growth 96h 2.3µM, Pf growth 48h 8.3µM | NS1 inh valid inactive
COc1ccc(S(=O)(=O)n2nc(OC(=O)c3c(-c4ccccc4Cl)noc3C)cc2N)cc1	NS1 function inh 10µM | NS1 inh valid inactive
CCCCn1c(N)c(N(CCOC)C(=O)COC(=O)COc2cc(C)c(Cl)cc2C(C)C)c(=O)[nH]c1=O	none (no result: NS1 function inh, Giardia FBPA inh, Shiga inhibitor, CHX counter)
Cn1c(SCCOc2ccccc2Cl)nnc1-c1cccs1	NS1 function inh inconclusive, Pf growth 96h inconclusive, Shiga inhibitor 39, CHX counter 26 | NS1 inh valid inconclusive
COc1cc2oc(=O)ccc2cc1[C@@H](O)[C@@H]1OC(C)(C)OC1(C)C	Pf growth 48h inconclusive (no result: NS1 function inh, Giardia FBPA inh, Shiga inhibitor, CHX counter)
O=C(CSc1ccccn1)Nc1cccc(NC(=O)CSc2ccccn2)n1	none (no result: Pf growth 48h)
O=S(=O)(c1ccc(SCCO)nc1)N1CCOCC1	none (no result: NS1 function inh, Giardia FBPA inh, Shiga inhibitor, CHX counter)
O=C(CNC(=O)C1CC(=O)N(c2cccc3ccccc23)C1)Nc1ccccc1Br (stereo unspecified)	Pf growth 96h inconclusive (no result: NS1 function inh, Giardia FBPA inh, Shiga inhibitor, CHX counter)
Cc1cc(C)nc(Nc2ccc(Cl)cc2C)n1	Pf growth 96h inconclusive, Giardia FBPA inh inconclusive
C#CCn1c(=NC(=O)c2ccc(S(=O)(=O)N3CCCc4ccccc43)cc2)sc2cc(S(N)(=O)=O)ccc21	NS1 function inh 11.2µM, Pf growth 96h 2.94µM, Pf growth 48h 9.28µM | NS1 inh valid inactive
Cc1cc(C)cc(N2C(=O)NC(=O)/C(=C\c3cccn3-c3ccc(Cl)cc3)C2=O)c1	NS1 function inh 1µM, Pf growth 96h inconclusive, Pf growth 48h inconclusive | NS1 inh valid inactive
CCOC(=O)CCN1C(=O)[C@H]2[C@H]3[C@H](O)[C@H](O)C/C(=N/OC[C@@H](O)COCc4ccco4)[C@@H]3CC[C@@H]2C1=O	none (no result: NS1 function inh, Pf growth 96h, Pf growth 48h, Shiga inhibitor, CHX counter)
C#CCOc1ccc(/C=C2/C(=O)N(c3cccc(C(=O)O)c3)N=C2C)cc1OC	NS1 function inh 11.2µM | NS1 inh valid inconclusive
CCN(C(=O)c1ccc(N2CC3CC(C2)c2cccc(=O)n2C3)c(NC(=O)c2ccncc2)c1)c1cccc(C)c1 (stereo unspecified)	Pf growth 48h inconclusive (no result: Giardia FBPA inh)

Bioassay records deposited in PubChem by National Center for Advancing Translational Sciences (NCATS).
